Assay [1] deals with PRMT1 (protein arginine N-methyltransferase 1). The assay is described as follows: PRMT1 binders on small-molecule microarrays, primary screen, biochemical, small-molecule microarray, 635 nm fluorescence (AID 1088).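 Note: binding of Prmt1 protein to compounds spotted on small-molecule microarray slides.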 Particulars: small-molecule microarray binding, higher = more signal.
Assay [2] in a line: yeast growth modulation, basal conditions, primary screen, YJM789 clinical isolate, OD600, 24 h (AID 1089).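 Note: growth of clinical yeast isolate S. cerevisiae YJM 789 seeded 1000 cells per well; test concentration not given here.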 Particulars: S. cerevisiae YJM789 growth, higher = more signal, called active from +8 up or from −8 down.
Assay [3] can be described thus: fission yeast growth modulation, primary screen, strain 972, OD600, 24 h, no modulator (AID 1090).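 Note: basal condition with compound alone and no growth modifier present; test concentration not given here.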 As to conditions: S. pombe 972 growth, higher = more signal, called active from +8 up or from −8 down.
A short description of assay [4]: S. cerevisiae growth modulation with rapamycin, primary screen, strain BY4716, OD600, 96 h (AID 1091). Note: test concentration not given here. Particulars: higher = more signal, called active from +8 up or from −8 down.
Assay [5] addresses Torsin-1A-interacting protein 2 (Homo sapiens) (UniProt Q8NFQ8). The assay is described as follows: LULL1 binders on small-molecule microarray, primary screen, cell lysate, human LULL1 lysate, 635/667 nm fluorescence (AID 1092).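 Note: probe is lysate of COS7 cells overexpressing human LULL1; score merges per-feature 667 nm fluorescence with signal-to-noise.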 Particulars: hLULL1 lysate binding, 635 nm fluorescence, higher = more signal.
Assay [6] is described as follows: E. coli growth modulation, two-sided OD650, primary screen, E. coli filamentation project, strain DRC41, 24 h (AID 1093).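 Note: MC1000 strain lacking acrAB efflux and sulA so SOS filamentation is blocked; test concentration not given here.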 Particulars: OD650, 24 h, higher = more signal, called active from +8 up or from −8 down.
A short description of assay [7]: small-molecule microarray binders of probe aLefty2, primary screen, biochemical, biotinylated probe, 635/667 nm fluorescence (AID 1094).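 Note: score merges spot fluorescence near 667 nm with spot signal-to-noise ratio.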 As to conditions: higher = more signal.
The test system of assay [8] is Noggin (protein binding on small-molecule microarray). Nature of the assay: Noggin binders on small-molecule microarray, primary screen, biochemical, 635/667 nm fluorescence (AID 1095).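 Note: score merges 667 nm feature fluorescence with signal to noise over triplicate slides.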 As to conditions: 635 nm fluorescence, higher = more signal.
The target of assay [9] is Neurogenic locus notch homolog protein 3 (Homo sapiens) (UniProt Q9UM47). Nature of the assay: NOTCH3 binders on small-molecule microarray, primary screen, biochemical, 635/667 nm fluorescence (AID 1096). As to conditions: NOTCH3 binding, 635 nm fluorescence, higher = more signal.
The nature of assay [10]: small-molecule microarray binders of probe aEGFR, primary screen, biochemical, biotinylated probe, 635/667 nm fluorescence (AID 1097).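 Note: probe is a biotinylated anti-EGFR antibody binding compounds printed on slides; score combines fluorescence near 667 nm and signal to noise of each spot.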 As to conditions: higher = more signal.

Calls of active or inactive are those of the source.

Sequence of Neurogenic locus notch homolog protein 3 (Homo sapiens) (Q9UM47 whole entry, looked up): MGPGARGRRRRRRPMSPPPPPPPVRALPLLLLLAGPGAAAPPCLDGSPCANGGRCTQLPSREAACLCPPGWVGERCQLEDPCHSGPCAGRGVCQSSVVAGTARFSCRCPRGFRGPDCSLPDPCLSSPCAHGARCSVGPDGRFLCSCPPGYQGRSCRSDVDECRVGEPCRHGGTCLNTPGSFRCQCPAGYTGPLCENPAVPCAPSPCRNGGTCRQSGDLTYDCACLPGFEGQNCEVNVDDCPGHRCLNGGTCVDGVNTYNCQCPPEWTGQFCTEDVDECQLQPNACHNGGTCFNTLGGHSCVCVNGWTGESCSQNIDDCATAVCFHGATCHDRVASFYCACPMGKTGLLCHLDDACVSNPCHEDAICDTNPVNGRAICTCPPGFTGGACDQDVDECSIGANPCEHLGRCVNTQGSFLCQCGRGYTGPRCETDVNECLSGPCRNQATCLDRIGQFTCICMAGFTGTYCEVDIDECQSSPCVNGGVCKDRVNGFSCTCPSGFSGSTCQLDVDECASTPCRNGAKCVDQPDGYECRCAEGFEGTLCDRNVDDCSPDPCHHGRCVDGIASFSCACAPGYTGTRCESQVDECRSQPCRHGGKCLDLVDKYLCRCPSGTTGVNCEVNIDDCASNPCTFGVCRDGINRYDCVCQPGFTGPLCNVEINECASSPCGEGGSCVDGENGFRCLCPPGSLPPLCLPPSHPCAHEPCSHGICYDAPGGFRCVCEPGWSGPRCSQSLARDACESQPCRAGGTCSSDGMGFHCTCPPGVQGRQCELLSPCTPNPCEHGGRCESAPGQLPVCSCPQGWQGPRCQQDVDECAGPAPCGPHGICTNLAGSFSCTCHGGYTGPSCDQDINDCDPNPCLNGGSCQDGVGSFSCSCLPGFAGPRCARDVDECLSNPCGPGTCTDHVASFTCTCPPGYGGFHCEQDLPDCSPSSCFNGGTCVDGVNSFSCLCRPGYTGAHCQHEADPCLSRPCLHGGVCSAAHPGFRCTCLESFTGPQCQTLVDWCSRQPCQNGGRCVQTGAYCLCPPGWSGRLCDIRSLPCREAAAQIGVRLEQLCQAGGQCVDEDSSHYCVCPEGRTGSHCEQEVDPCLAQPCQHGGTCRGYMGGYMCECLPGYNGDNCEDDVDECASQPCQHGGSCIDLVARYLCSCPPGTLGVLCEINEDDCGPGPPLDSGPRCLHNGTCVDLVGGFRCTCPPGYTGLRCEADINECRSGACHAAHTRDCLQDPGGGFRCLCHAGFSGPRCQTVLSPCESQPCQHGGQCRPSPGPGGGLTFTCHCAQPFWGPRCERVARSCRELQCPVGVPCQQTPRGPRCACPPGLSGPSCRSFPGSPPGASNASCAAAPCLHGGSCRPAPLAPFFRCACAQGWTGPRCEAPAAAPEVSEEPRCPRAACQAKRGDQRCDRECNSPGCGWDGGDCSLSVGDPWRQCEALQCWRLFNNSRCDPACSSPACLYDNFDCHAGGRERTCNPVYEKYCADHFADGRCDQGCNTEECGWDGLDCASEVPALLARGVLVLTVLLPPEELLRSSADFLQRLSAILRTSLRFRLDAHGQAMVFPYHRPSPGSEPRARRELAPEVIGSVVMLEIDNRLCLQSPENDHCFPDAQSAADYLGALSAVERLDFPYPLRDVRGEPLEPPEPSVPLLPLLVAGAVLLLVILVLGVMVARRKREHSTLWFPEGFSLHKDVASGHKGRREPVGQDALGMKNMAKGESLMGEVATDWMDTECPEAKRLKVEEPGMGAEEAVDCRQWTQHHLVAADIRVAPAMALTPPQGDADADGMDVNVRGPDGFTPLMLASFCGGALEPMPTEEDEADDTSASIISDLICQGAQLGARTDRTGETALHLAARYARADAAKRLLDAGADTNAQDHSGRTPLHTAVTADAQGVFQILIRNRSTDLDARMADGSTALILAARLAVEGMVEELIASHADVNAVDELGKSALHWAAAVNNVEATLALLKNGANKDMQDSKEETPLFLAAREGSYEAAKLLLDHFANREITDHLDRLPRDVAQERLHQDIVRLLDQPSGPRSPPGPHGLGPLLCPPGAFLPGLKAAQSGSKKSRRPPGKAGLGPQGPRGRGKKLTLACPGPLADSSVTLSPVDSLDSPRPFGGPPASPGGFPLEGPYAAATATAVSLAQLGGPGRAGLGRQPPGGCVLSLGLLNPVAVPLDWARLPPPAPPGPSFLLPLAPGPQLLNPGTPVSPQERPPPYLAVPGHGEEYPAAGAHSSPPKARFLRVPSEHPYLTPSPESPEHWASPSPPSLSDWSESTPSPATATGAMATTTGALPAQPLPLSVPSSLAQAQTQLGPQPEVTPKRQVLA
Sequence of Torsin-1A-interacting protein 2 (Homo sapiens) (Q8NFQ8 whole entry, looked up): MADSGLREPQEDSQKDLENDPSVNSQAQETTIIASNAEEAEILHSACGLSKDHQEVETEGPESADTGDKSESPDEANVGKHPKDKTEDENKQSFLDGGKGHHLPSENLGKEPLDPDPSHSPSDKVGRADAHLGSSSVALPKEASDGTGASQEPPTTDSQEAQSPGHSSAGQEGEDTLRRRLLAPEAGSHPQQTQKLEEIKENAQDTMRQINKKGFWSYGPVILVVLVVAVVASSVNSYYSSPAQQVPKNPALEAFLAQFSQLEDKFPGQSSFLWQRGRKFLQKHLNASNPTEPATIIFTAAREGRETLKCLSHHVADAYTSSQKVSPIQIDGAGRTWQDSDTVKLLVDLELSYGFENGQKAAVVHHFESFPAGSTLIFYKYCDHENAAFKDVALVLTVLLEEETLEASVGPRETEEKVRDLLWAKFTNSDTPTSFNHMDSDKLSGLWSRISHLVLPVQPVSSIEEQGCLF

Regarding `COc1ccc([Si](C)(C)[C@H]2[C@H](CCO)O[C@@]3(C(=O)N(Cc4cccc(N5C(=O)c6ccccc6Oc6ccccc65)c4)c4ccccc43)[C@@H]2C)cc1`, the composite z-score in assay [1] was 0.891; in [5], 1.51; in assay [7], -0.118; in assay [8] it was -0.202; in assay [9], 0.451; in assay [10] it was -0.108. Moreover, the z-score was 2.14 (inactive) in [2], -0.506 (inactive) in assay [3], 23.1 (active) in assay [4] and 1.03 (inactive) in [6].

For the compound `O=C(NCCN1CCOCC1)[C@@H]1c2ccccc2C(=O)N(Cc2ccc(OC(F)(F)F)cc2)[C@H]1c1ccc(CO)cc1`, the composite z-score was 1.19 in assay [1]; 3.09 in assay [5]; -0.0766 in assay [7]; 0.0807 in assay [8]; -0.0807 in [9]; -0.126 in assay [10]. The z-score in assay [2] is -1.58 (inactive); in assay [3], -0.748 (inactive); in [4], -0.846 (inactive); in [6], 0.0461 (inactive).

For the compound `COc1ccc(C(O)C2C=CC3C(=O)N(c4ccccc4)C(=O)C3N2Nc2ccc(C#N)cc2)cc1OCc1ccccc1` (stereo not given), the composite z-score in assay [1] is 1.3; in assay [5], 2.6; in assay [7], 0.455; in assay [8] it was -0.634; in assay [9], 1.11; in [10], 0.0808. Further, the z-score in assay [2] was -0.598 (inactive); in [3], 1.66 (inactive); in assay [4], 1.38 (inactive); in assay [6], -1.16 (inactive).

With `CCCC[C@H]1C[C@@H]1[C@@H]1N(C(C)=O)[C@H](c2cccc(OC)c2)CC12CC2`, the composite z-score in assay [1] was -0.383; in [5], 0.755; in assay [7], 0.116; in assay [8] it was -0.502; in [9] it was -0.27; in assay [10], 0.0192. Further, the z-score in [2] is -0.872 (inactive); in assay [3], -8.39 (active); in assay [4], -1.82 (inactive); in assay [6], -0.563 (inactive).

Regarding `C=C(/C(=C/C[C@@H](OC(C)=O)c1cccc(OCCO)c1)c1cnc2ccccc2c1)C(C)C`, the composite z-score in assay [1] is 1.55; in assay [5] it was 0.77; in assay [7] it was -0.207; in assay [8], 2.09; in assay [9], 0.801; in assay [10] it was -0.139. Moreover, the z-score is 0.0631 (inactive) in assay [2], -0.396 (inactive) in [3], -0.28 (inactive) in assay [4] and 0.974 (inactive) in assay [6].

For the compound `CN(C)CCCNC(=O)[C@@H]1c2ccccc2C(=O)N(Cc2ccccc2C(F)(F)F)[C@H]1c1ccc(CO)cc1`, the composite z-score was 0.986 in assay [1]; 0.767 in assay [5]; 0.0518 in assay [7]; -0.396 in [8]; -0.704 in assay [9]; -0.213 in [10]. Also, the z-score was 0.0389 (inactive) in assay [2], -1.28 (inactive) in [3], -0.461 (inactive) in assay [4] and 1.53 (inactive) in assay [6].

For `O=C(NCc1ccc(F)cc1)[C@H]1C[C@H]2C(=O)N3CCC[C@H]3C(=O)N2[C@H]1c1ccc(O)cc1`, the composite z-score in assay [1] is 0.0679; in assay [5], -0.296; in [7], -0.0963; in [8], -0.139; in assay [9], -0.484; in assay [10] it was -0.169. In addition, the z-score in assay [2] was -1.04 (inactive); in assay [3] it was -1.47 (inactive); in assay [4], 0.164 (inactive); in [6] it was 2.41 (inactive).

On to `N#Cc1ccc(C(O)C2C=CC3C(=O)NC(=O)C3N2Nc2ccc(Cl)cc2Cl)cc1` (stereo not given), for which the composite z-score in assay [1] was 0.156; in assay [5] it was 3.39; in assay [7] it was 0.103; in assay [8], -0.185; in [9], 0.559; in assay [10], -0.0594. Also, the z-score is -2.93 (inactive) in assay [2], -0.615 (inactive) in assay [3], 0.448 (inactive) in assay [4] and -0.343 (inactive) in assay [6].

For the compound `NC(=O)NCC#Cc1ccc2c(c1)[C@]1(C(=O)N2)[C@H](c2ccc(OCCO)cc2)N2[C@H](c3ccccc3)[C@H](c3ccccc3)OC(=O)[C@H]2[C@@H]1C(=O)O`, the composite z-score was -0.541 in assay [1]; -0.143 in [5]; -0.139 in [7]; -0.292 in assay [8]; -0.343 in [9]; -0.209 in [10]. Moreover, the z-score is 0.467 (inactive) in assay [2], -0.662 (inactive) in [3], 0.23 (inactive) in assay [4] and 0.775 (inactive) in assay [6].

On to `CCOC(=O)C1=CC[C@@H](c2ccc(OC)cc2)N(S(=O)(=O)c2ccc(C)cc2)[C@H]1CC`, for which the composite z-score in [1] is 1.56; in assay [5] it was 3.05; in assay [7] it was 0.0319; in assay [8], 0.0635; in [9], 1.08; in assay [10], -0.0157. Also, the z-score in assay [2] is -1.48 (inactive); in assay [3], 0.971 (inactive); in assay [4], 0.879 (inactive); in assay [6], 0.66 (inactive).

Turning to `COC(=O)[C@@]1(Cc2ccc(F)cc2)[C@H]2c3cc(C(=O)N(C)C)n(C)c3C[C@H]2CN1C(=O)c1ccccc1`, the composite z-score in [1] was -0.97; in assay [5], 2.54; in [7], 0.519; in assay [8], -0.608; in [9] it was 0.381; in assay [10], 0.383. The z-score in assay [2] was 0.0108 (inactive); in [3], 0.476 (inactive); in [4] it was 0.08 (inactive); in [6], -0.339 (inactive).

In the case of `O=C(NC1CC1)[C@@H]1c2ccccc2C(=O)N(Cc2cc(C(F)(F)F)cc(C(F)(F)F)c2)[C@H]1c1ccc(CO)cc1`, the composite z-score is 1.43 in assay [1]; 2.92 in [5]; -0.508 in assay [7]; 0.76 in [8]; 0.491 in [9]; -0.399 in assay [10]. Further, the z-score in assay [2] is -0.523 (inactive); in [3] it was -1.38 (inactive); in assay [4], -0.108 (inactive); in assay [6], -0.275 (inactive).

For `C=CCNC(=O)[C@@H]1[C@H]2C(=O)O[C@H](c3ccccc3)[C@H](c3ccccc3)N2[C@H](c2ccc(OCCO)cc2)[C@@]12C(=O)Nc1ccc(C#CC3(O)CCCCCC3)cc12`, the composite z-score in assay [1] came out at 1.45; in assay [5] it was 2.55; in [7], 0.0208; in assay [8], 1.03; in assay [9] it was 1.07; in [10], 0.0519. For the same compound, the z-score is 1.84 (inactive) in [2], 0.267 (inactive) in assay [3], 4.71 (inactive) in assay [4] and 1.2 (inactive) in assay [6].

Regarding `O=C1N(Cc2ccccc2)c2ccccc2C[C@@]12COC(c1ccc(OCCCO)cc1)=N2`, the composite z-score was 1.56 in assay [1]; 3 in assay [5]; 0.249 in assay [7]; 1.07 in assay [8]; 0.944 in assay [9]; -0.0238 in assay [10]. For the same compound, the z-score in assay [2] is -0.91 (inactive); in assay [3] it was -1.56 (inactive); in [4], 2.83 (inactive); in [6] it was 1.54 (inactive).

In the case of `C[C@@H]1ON(c2ccccc2)[C@H](c2ccccc2)[C@H]1C(=O)O`, the composite z-score in [1] was 0.461; in assay [5], -0.0551; in [7], -0.196; in assay [8] it was 0.175; in assay [9], 0.102; in [10], 0.203. In addition, the z-score is -0.452 (inactive) in assay [2], 0.252 (inactive) in [3], -0.408 (inactive) in assay [4] and -0.108 (inactive) in [6].

The record behind these values is PubChem BioAssay.
